IL1B secr inh: blocks inflammasome-driven IL-1 beta release; THP-1 LPS/ATP IL-1B secretion, AlphaLISA, 16 h; active compounds read low; activity change, % at 57.5 µM; 360,000 tested, 4.7% active; AID 743279; in the data active = activity change below about -50%; inconclusive = mostly about -30% to -49%
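THP-1 cells pretreated 1 hr with compounds (up to 57.5 uM final), then stimulated with LPS (250 ng/mL final) plus ATP (1.25 mM final); secreted IL-1B measured by AlphaLISA after 16 hr, decreased signal indicating inhibition.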
TDP1 cell CPT: DT40-hTDP1 cell growth loss with CPT; 420,000 tested, 12% active; Potency, µM (titrated, usually from 46.2 µM), usual class: inhibitors; chicken DT40 Tdp1-/-;hTDP1 cells + 20 nM CPT, ATP luminescence, 48 h; also: nearly all actives have a fitted effect of over 55% in size
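Chicken DT40 Tdp1-/- cells stably complemented with human TDP1 were seeded at 400 cells/well in medium containing 20 nM camptothecin, exposed to pin-transferred compounds, and grown at 37 °C for at least 48 hr. Viability was read as ATP luminescence.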
HT1080 IDH1KD tx: toxicity to HT-1080 IDH1 knockdown cells (counter line). AID 686971. HT-1080 IDH1 knockdown viability, ATP luminescence, 48 h. 360,000 tested, 2% active. Potency, µM (highest dose often 46.1 µM), most hits filed as cytotoxic
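Knockdown cells (IDH1KD HT-1080) received compounds 2 h after plating at 750 cells/well and were kept 48 h at 37 °C in 5% FBS RPMI. A CellTiter-Glo luminescence read gave % activity for curve fitting.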
TDP1 cell noCPT: qHTS for Inhibitors of human tyrosyl-DNA phosphodiesterase 1 (TDP1): qHTS in cells in absence of CPT | DT40 Tdp1-/- hTDP1 cells, no CPT, ATP luminescence, 48 h | Potency, µM (highest dose often 46.2 µM), hits mostly inhibitors | 420,000 tested, 15% active; also: nearly all actives have a fitted effect of over 55% in size
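A cellular qHTS used chicken DT40 cells lacking endogenous Tdp1 but carrying stably transfected human TDP1. Compounds were applied without camptothecin, and cell growth kinetics were judged by ATP-dependent luminescence after ≥48 hr.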
HT1080-NT tox: kills 2HG-producing HT-1080-NT fibrosarcoma cells | HT-1080-NT fibrosarcoma viability, CellTiter-Glo ATP luminescence, 48 h | Potency, µM (series often up to 46.1 µM), most hits filed as cytotoxic | 360,000 tested, 1.6% active | AID 686970;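 also: NT is the 2HG producing partner of a matched IDH1 knockdown line; nearly all actives have a fitted effect of over 55% in size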
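HT-1080-NT fibrosarcoma cells (2HG-overproducing), 750 cells/well in RPMI with 5% FBS, dosed after 2 h and incubated 48 h at 37C. CellTiter-Glo luminescence normalized to DMSO and no-cell wells; concentration-response curves fitted and classed.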
Large screens that a line does not name were inactive. The list is not random: actives were taken first. Their share in the collection is about 19%. Unless noted, calls follow the shape of the dose curve; as a rule, active = well fitted curve in the direction sought with a large enough effect; inconclusive = small, poorly fitted or top-dose-only effect, or another doubt; inactive = no such curve, though single readings can be large; an effect the other way counts as inactive or inconclusive.

CN(C)c1ncc2nc(-c3ccc(F)cc3)c(=O)n(CCC#N)c2n1	none (no result: IL1B secr inh, HT1080 IDH1KD tx, HT1080-NT tox)
O=C(COC(=O)c1cc(-c2cccc(Br)c2)nc2ccccc12)NCC1CCCO1 (configuration not stated)	TDP1 cell CPT 0.016µM
O=C(C1=NN[C@@H]2C(=O)N(Cc3ccccc3)C(=O)[C@H]12)c1ccc([N+](=O)[O-])cc1	none
O=C(OCn1ncc(Br)c(Br)c1=O)c1ccccc1Cl	IL1B secr inh -100, TDP1 cell CPT 1.2µM, HT1080 IDH1KD tx 6.5µM, TDP1 cell noCPT 1.5µM, HT1080-NT tox 8.2µM
CC(=O)OCCC(NS(=O)(=O)OCC(Cl)(Cl)Cl)c1ccccc1 (configuration not stated)	none
OC[C@@H]1[C@@H](c2ccccc2)C(c2ccc(F)cc2)=NN1c1ccccc1	TDP1 cell CPT inconclusive, HT1080 IDH1KD tx inconclusive, TDP1 cell noCPT inconclusive, HT1080-NT tox inconclusive
COc1ccccc1Nc1c2c(nc3ccc(NC(=O)c4cccc(OC)c4OC)cc13)CCCC2	TDP1 cell CPT 5.8µM, TDP1 cell noCPT 13µM (no result: IL1B secr inh, HT1080 IDH1KD tx, HT1080-NT tox)
COc1ccc2nc(C)c3c(c2c1)OC(C(C)(Cl)Br)C3 (configuration not stated)	TDP1 cell CPT inconclusive, TDP1 cell noCPT 18µM
CCOC(=O)C1CCCN(C2=NC(=O)/C(=C/c3ccc(N(C)C)cc3)S2)C1 (configuration not stated)	IL1B secr inh -83.1, TDP1 cell CPT inconclusive, HT1080 IDH1KD tx inconclusive, TDP1 cell noCPT inconclusive
C[C@H]1CN([C@@H](C)CO)S(=O)(=O)c2ccc(-c3ccncc3)cc2O[C@H]1CN(C)C(=O)c1cccc(F)c1	none
CCN(CC(=O)Nc1cc(S(=O)(=O)N2CCOCC2)ccc1C)Cc1ccccc1	TDP1 cell CPT 16.4µM, TDP1 cell noCPT 13µM
O=C(CSc1nc2ccccc2[nH]1)N/N=C/c1ccco1	none
CC(C)n1ncc2c(C(=O)N3CCN(c4ccc(F)cc4)CC3)cc(-c3ccccc3)nc21	IL1B secr inh -58, TDP1 cell CPT inconclusive, TDP1 cell noCPT inconclusive
O=C(CNC(=O)OCc1ccccc1)NCC(=O)N1CCCC1C(=O)OCc1ccccc1 (configuration not stated)	IL1B secr inh -88, TDP1 cell CPT inconclusive
COCCCNC(=O)c1c(N)n(-c2ccc3c(c2)OCO3)c2nc3ccccc3nc12	TDP1 cell CPT inconclusive, HT1080 IDH1KD tx inconclusive, TDP1 cell noCPT inconclusive, HT1080-NT tox inconclusive
O=C(/C=C/c1ccccc1[N+](=O)[O-])NCCN1C(=O)S/C(=C\c2ccc(F)cc2)C1=O	none
CC(O)CNCCCOc1ccccc1OCc1ccccc1 (configuration not stated)	IL1B secr inh -52, TDP1 cell noCPT inconclusive
O=C(NCc1ccco1)C1Cc2ccccc2CN1C(=O)c1ccco1 (configuration not stated)	IL1B secr inh inconclusive, TDP1 cell noCPT inconclusive
O=C(Nc1nccs1)C1CC(=O)N(CCc2ccccc2)C1 (configuration not stated)	none
Cc1cc(C)nc(NS(=O)(=O)c2ccc(NC(=O)c3ccccc3Br)cc2)n1	none
Fc1ccc(NC(=S)N/N=C/c2ccc(F)c(F)c2)c(F)c1	IL1B secr inh inconclusive
Cc1cc(C)c(OCCNC(=O)c2ccccc2Sc2ccccc2C#N)c(C)c1	TDP1 cell CPT 18µM, TDP1 cell noCPT inconclusive
COc1ccc(-c2nn(-c3ccccc3)cc2C(N)=O)cc1OC	none
O=C(NCCc1ccc(Cl)cc1)c1ccc(CS(=O)Cc2ccc(Cl)cc2)o1 (configuration not stated)	IL1B secr inh inconclusive, TDP1 cell CPT inconclusive
CC(=O)Nc1ccc(N2CCCC(C)C2)c([N+](=O)[O-])c1 (configuration not stated)	TDP1 cell noCPT 23µM, HT1080-NT tox inconclusive
OC(Cc1ccccc1)c1ncc(-c2ccc(Cl)cc2)[nH]1 (configuration not stated)	TDP1 cell CPT inconclusive, HT1080 IDH1KD tx inconclusive, TDP1 cell noCPT 16.4µM, HT1080-NT tox inconclusive
O=C(NN=Cc1c(F)c(F)c(F)c(F)c1F)c1ccc(NS(=O)(=O)c2cccs2)cc1	IL1B secr inh -99, TDP1 cell CPT inconclusive, TDP1 cell noCPT inconclusive
COc1ccccc1C(=O)NC(=O)Nc1cccc(Cl)c1	TDP1 cell noCPT inconclusive
CCOCCn1c(SCc2ccc(C)cc2)nc2c1c(=O)[nH]c(=O)n2C	TDP1 cell CPT 13µM, TDP1 cell noCPT inconclusive
CC(C)(C)OC(=O)[C@H](Cc1ccccc1)NC(=O)c1nc[nH]c1C(=O)N[C@@H](CCCCN)C(=O)OC(C)(C)C	TDP1 cell CPT inconclusive, TDP1 cell noCPT 16µM
COc1ccc(N=Cc2c(O)c3ccccc3n2C(C)=O)cc1	TDP1 cell CPT inconclusive, TDP1 cell noCPT 21µM
COc1ccc(CNC(=O)C2(C)Cc3c(-c4ccccc4)ccnc3O2)cc1OC (configuration not stated)	TDP1 cell CPT inconclusive, TDP1 cell noCPT inconclusive
CCOc1ccc2nc(NC(=O)C3CCCN(S(=O)(=O)c4c(C)noc4C)C3)sc2c1 (configuration not stated)	TDP1 cell CPT inconclusive, HT1080 IDH1KD tx inconclusive, TDP1 cell noCPT inconclusive, HT1080-NT tox inconclusive
O=C(NCc1ccccc1)NC(=O)c1ccncc1	none
CCOCCCNc1nc(C(F)(F)F)nc2c1nnn2Cc1ccccc1Cl	TDP1 cell CPT 18.4µM, TDP1 cell noCPT 14.6µM, HT1080-NT tox inconclusive
COc1ccccc1CNC(=O)c1cn(C)c(=O)c2cc(OC)c(OC)cc12	TDP1 cell CPT 18µM, TDP1 cell noCPT 21µM
CCc1ccc(-c2cc(C)no2)cc1S(=O)(=O)N1CCN(c2ccccn2)CC1	TDP1 cell CPT inconclusive, TDP1 cell noCPT inconclusive, HT1080-NT tox inconclusive
O=C1CCCN1CCCNc1ncccc1[N+](=O)[O-]	none
CCC1CN(C(=O)N2CCC(C(=O)N(C)Cc3ccccc3)CC2)c2ccccc2O1 (configuration not stated)	TDP1 cell CPT inconclusive, TDP1 cell noCPT 14.6µM (no result: IL1B secr inh, HT1080 IDH1KD tx, HT1080-NT tox)
O=C(CP(=O)(c1ccccc1)c1ccccc1)N/N=C/c1cc(Br)cc(Br)c1O	TDP1 cell CPT 15µM, HT1080 IDH1KD tx inconclusive, TDP1 cell noCPT 15µM
CCOC(=O)C1CCCN(C(=S)Nc2cc(C)cc(C)c2)C1 (configuration not stated)	none
Cc1ccc(C(=O)N2CCN(c3ccc(NC(=O)c4ccc5c(c4)OCCO5)cc3)CC2)cc1	TDP1 cell CPT 16µM, TDP1 cell noCPT inconclusive (no result: IL1B secr inh)
N#C/C(=C\c1ccc(N2CCOCC2)o1)C(=O)NCC1CCCO1 (configuration not stated)	none
Cc1ccc(-n2nc(C)c3c(C)c(CCC(=O)NCc4ccccc4Cl)c(C)nc32)cc1	TDP1 cell CPT 16.4µM, TDP1 cell noCPT inconclusive (no result: IL1B secr inh, HT1080 IDH1KD tx, HT1080-NT tox)

Source: PubChem (National Center for Advancing Translational Sciences (NCATS))
